Source: PubChem BioAssay
DT40 TDP1 CPT: DT40-hTDP1 cell growth loss with CPT; Potency, µM (titrated, usually from 46.2 µM), inactives show at the highest dose activity change, negative = growth inhibition, actives largely listed as inhibitors; chicken DT40 Tdp1-/-;hTDP1 cells + 20 nM CPT, ATP luminescence, 48 h; AID 686979; 420,000 compounds, 12% hits; further: potency means the concentration at half of the fitted maximal effect; nearly all actives have a fitted effect of over 55% in size
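Cell growth measured by CellTiter-Glo luminescence after a minimum 48 h, 37 C compound exposure with 20 nM CPT in Tdp1-knockout DT40 cells stably expressing hTDP1, seeded 400/well; qHTS titration format.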
IL1B secr inh: inhibitors of inflammasome signaling (IL-1 beta secretion). THP-1 LPS/ATP IL-1B secretion, AlphaLISA, 16 h; stronger effect = lower value. activity change, % at 57.5 µM. 360,000 compounds, 4.7% hits. AID 743279; in the data active means activity change below about -50%; inconclusive means mostly about -30% to -49%
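THP-1 cells pretreated 1 hr with compounds (up to 57.5 uM final), then stimulated with LPS (250 ng/mL final) plus ATP (1.25 mM final); secreted IL-1B measured by AlphaLISA after 16 hr, decreased signal indicating inhibition.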
TDP1 cell noCPT: qHTS for Inhibitors of human tyrosyl-DNA phosphodiesterase 1 (TDP1): qHTS in cells in absence of CPT; 420,000 compounds, 15% hits; AID 686978, 2013; Potency, µM (top dose mostly 46.2 µM), for the others: at the highest dose activity change, negative = growth inhibition, actives largely listed as inhibitors; DT40 Tdp1-/- hTDP1 cells, no CPT, ATP luminescence, 48 h; further: potency means the concentration at half of the fitted maximal effect; nearly all actives have a fitted effect of over 55% in size
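Cells were dispensed at 400 per well, compounds added by pin tool, plates incubated ≥48 hr at 37 °C, then CellTiter-Glo added for 30 min at room temperature before luminescence reading. Line: DT40 Tdp1-/- complemented with hTDP1; camptothecin omitted.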
HT1080-NT tox: kills 2HG-producing HT-1080-NT fibrosarcoma cells | 360,000 compounds, 1.6% hits | AID 686970 | Potency, µM (titrated, usually from 46.1 µM), inactives show at the top dose activity, negative = less viability, most hits filed as cytotoxic | HT-1080-NT fibrosarcoma viability, CellTiter-Glo ATP luminescence, 48 h;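 further: NT is the 2HG producing partner of a matched IDH1 knockdown line; potency means the concentration at half of the fitted maximal effect; 0% = DMSO-treated cells and -100% = media-only wells without cells; nearly all actives have a fitted effect of over 55% in size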
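Compounds were tested in concentration-response format on HT-1080-NT cells for 48 hours at 37 degrees C. Cell viability came from CellTiter-Glo luminescence; curves were classified by r2, response magnitude and activity.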
HT1080 IDH1KD tx: HT-1080 IDH1 knockdown cell toxicity (counter line) | HT-1080 IDH1 knockdown viability, ATP luminescence, 48 h | Potency, µM (titrated, usually from 46.1 µM), inactives show top-dose activity, negative = toxicity, most hits filed as cytotoxic | 360,000 compounds, 2% hits | AID 686971;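 further: potency means the concentration at half of the fitted maximal effect; 0% = DMSO wells and -100% = cell-free medium wells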
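Assay cells: HT-1080 with IDH1 knockdown, 750 per well, RPMI/5% FBS. Exposure: 48 h at 37 °C following 2 h pre-incubation. Read: CellTiter-Glo luminescence; fitted concentration-response, curve class assigned.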
ELG1 DNA repair: blocks ELG1-dependent DNA repair in HEK293T cells. HEK293T ELG1-luciferase reporter, luminescence, 16 h; DNA damage induced by 5-fluorouridine. Potency, µM (doses to about 46.1 µM), inactives show at the highest dose activity change, negative = inhibition, actives largely listed as inhibitors. 330,000 compounds, 2.3% hits. AID 504467; further: potency means the concentration at half of the fitted maximal effect; nearly all actives have a fitted effect of over 55% in size
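Luminescence from the luciferase reporter, measured 30 min after ONE-Glo reagent at room temperature, was the read-out. Beforehand, 2,000 cells per well were exposed for 16 hr at 37 °C to 5-fluorouridine together with compound or vehicle.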
* marks the source's active call; other numbers are inactive results; ? = inconclusive; / = not tested or not shown; [ ] = remark or other dose. This is a sample that favours compounds with a hit; in the whole collection about 19% have one here. Unless noted, the call rests on the fitted dose curve; in most records, active means well fitted curve in the direction sought with a large enough effect; inconclusive means small, poorly fitted or top-dose-only effect, or another doubt; inactive means no such curve, though single readings can be large; an effect the other way counts as inactive or inconclusive. Unless noted, on the % scale 0 is the no-effect control and ±100 the full control effect.

SMILES	DT40 TDP1 CPT	IL1B secr inh	TDP1 cell noCPT	HT1080-NT tox	HT1080 IDH1KD tx	ELG1 DNA repair
COc1cccc2c1C(=O)c1ccc3ccccc3c1C2=O	-8%	4	?	-6%	-9%	?
Cc1ccc(NC(=O)C2CCN(c3cnccn3)CC2)cc1	0%	5	-23%	-2%	-10%	-10%
C=CCNc1nc(NCCOc2ccccc2Cl)c2sc(-c3ccccc3)cc2n1	15µM*	-111*	15µM*	18µM*	?	/
CN(C(=O)c1cc(-c2cccs2)nn1-c1ccccc1)C1CCS(=O)(=O)C1 (stereo not drawn)	-3%	12	10%	3%	8%	/
c1ccc(-c2nnc(OCc3cccnc3)c3ccccc23)cc1	-2%	-28	?	-24%	-13%	10%
CCOc1ccccc1NC(=O)c1nc(S(=O)(=O)Cc2ccccc2F)ncc1Cl	0.56µM*	/	?	/	/	/
COc1ccc(/C=C(/NC(=O)c2ccccc2)C(=O)N2CCOCC2)cc1OC	10%	-67*	5%	22%	11%	?
CC(C)(C)OC(=O)Nc1ccccc1-n1nnnc1C(C(=O)c1ccc(F)cc1)N1CCN(c2ccccn2)CC1 (stereo not drawn)	-2%	30	-26%	6%	4%	/
CCc1ccc(CNC(=O)CN2C(=O)CCn3nc(-c4cn(C)c5ccccc45)cc32)cc1	16µM*	/	-21%	/	/	/
CCSc1nnc(NC(=O)COc2ccc(Cl)cc2)s1	1%	-2	1%	3%	14%	22%
Cc1nn(C)c(C)c1S(=O)(=O)N(CC(=O)N1CCN(c2ccccc2)CC1)c1ccc(C(C)C)cc1	16µM*	/	16µM*	/	/	/
CN1CCN(C(=O)c2ccc3c(c2)N(Cc2ccccc2)CCS3)CC1	?	-19	?	-12%	-13%	2%
COc1ccc(CN(CCC#N)CCC2(c3ccccc3)CC(C)N(C)CC2C)cc1OC (stereo not drawn)	3%	-20	-16%	-7%	-16%	?
COc1cccc(N2CCN(c3ncnc4onc(-c5ccc(F)cc5)c34)CC2)c1	5%	/	0%	/	/	/
Cc1ccc(NS(=O)(=O)c2ccc3c(c2)[C@H]2C=CC[C@H]2[C@@H](c2ccc(F)cc2)N3)cc1C	8.2µM*	/	5.2µM*	/	/	/
COc1ccc2ccccc2c1CN1CCCC(n2cc(C(=O)N3CCCC3)nn2)C1 (stereo not drawn)	0%	/	-9%	/	/	/
CCOc1ccc(/C=N/NC(=O)c2nnn(-c3nonc3N)c2CN2CCC(C)CC2)cc1	-22%	-7	?	7%	11%	-27%
CCc1nc2ccc(C(=O)NCc3ccc(OC)cc3)cn2c1N(C)C(=O)Cc1ccccc1	?	12	21µM*	14%	-1%	/
CC(C)NC(=O)CN1C(=O)c2cccc3cccc1c23	0%	-3	9%	4%	4%	-4%
COc1ccc(C(=O)CSc2nnc(-c3cccnc3)n2Cc2ccco2)cc1	-21%	?	?	16%	14%	0%
CN1C(=O)C(O)(CC(=O)/C=C\c2ccc3c(c2)OCO3)c2ccccc21 (stereo not drawn)	?	-101*	?	?	?	2%
CCOC(=O)c1cc(-c2ccccc2)n(CCC(=O)Nc2ccc(OC)c(Cl)c2)c1C	16µM*	/	16µM*	/	/	/
Cc1ccc(NS(=O)(=O)c2ccc(C(=O)NNC(=O)c3ccccc3O)cc2)cc1	?	64	23µM*	-24%	?	?
O=C(CCn1c(=O)c2cccn2c2cccnc21)NCc1ccccc1F	-2%	/	-26%	/	/	/
O=C(Nc1nnc(N2CCCC2)s1)Nc1cc(F)ccc1F	-24%	/	-22%	/	/	/
SMILES	DT40 TDP1 CPT	IL1B secr inh	TDP1 cell noCPT	HT1080-NT tox	HT1080 IDH1KD tx	ELG1 DNA repair
O=c1[nH]c2cc3ccccc3cc2nc1C(F)(F)F	-11%	-3	-1%	-5%	1%	-13%
Cn1nc(-c2ccc(NCCO)c([N+](=O)[O-])c2)c2ccccc2c1=O	14%	-12	-2%	1%	-12%	12%
COC(=O)CCC(C)C1CCC2C3CCC4CC(O)CCC4(C)C3CC(O)C12C (stereo not drawn)	13µM*	-11	21µM*	?	?	/
CCCCCCCCN1C(=O)[C@H](CC(=O)N2CCN(C(=O)OCC)CC2)C[C@@]2(C(=O)OC)CCCCC=C12	?	-8	21µM*	?	?	/
COc1ccc(C(=O)N/N=C\c2ccc(OC)c(COc3ccccc3Br)c2)c(OC)c1	23µM*	-14	?	1%	?	8.2µM*
Cn1c2ccccc2c(=O)c2cc(C#Cc3ccc(N)cc3)ccc21	?	4	?	-14%	-27%	?
Cc1nc(S(=O)(=O)N2CCN(c3cccc(Cl)c3)CC2)cn1C	-6%	/	-8%	/	/	/
CCOC(=O)c1c(NC(=O)c2ccccc2)sc2c1CCc1ccccc1-2	?	25	?	1%	6%	-7%
COC(=O)C[C@H]1c2cc(C(F)(F)F)ccc2S(=O)(=O)N1C(C)(C)C	?	11	?	19%	5%	/
COc1ccc(C(=O)c2c(N)c(C(=O)Nc3cccc(OC)c3)c3ccccn23)cc1	?	/	-27%	/	/	/
CCCNC(=O)CNC(=O)c1ccccc1OCC(=O)Nc1ccc(Br)cc1	-3%	/	?	/	/	/
COc1ccc(O)c(C(=O)CC(=O)c2ccccc2C)c1	7.3µM*	29	5.8µM*	-2%	?	?
COc1cc(F)c(C2=CC(=O)C[C@H](c3ccc4c(c3)OCO4)C2)cc1F	-12%	-25	-27%	12%	14%	16µM*
CCN(C(=O)COC(=O)c1c2c(nc3ccccc13)/C(=C/c1ccccc1)CC(C)C2)C1CCS(=O)(=O)C1 (stereo not drawn)	?	-20	13µM*	?	?	6.5µM*
COc1ccc(N(C)S(=O)(=O)c2cccc(C(=O)N3CCN(Cc4ccc5c(c4)OCO5)CC3)c2)cc1	23µM*	-68*	18µM*	-1%	-20%	-21%
Cc1ccc(S(=O)(=O)Nc2ccccc2OC(C(=O)OC(C)(C)C)C(=O)OC(C)(C)C)cc1	15µM*	39	16µM*	?	?	/
Cc1ccc(NC(=O)CN2C(=O)NC3(CCCCCCC3)C2=O)cc1C	9.2µM*	4	?	-6%	-8%	-1%
